The list is not random: actives were taken first. Their share in the collection is about 3.1%.
p53null 32C tox: selectivity test: cytotoxicity in p53 null cells, permissive temperature | H1299-neo p53 null cells, ATP luminescence, 24 h, 32C | Potency, µM (series often up to 46.1 µM), most hits filed as cytotoxic | hit rate 0.62% among 55,000 | AID 903; also: nearly all actives have a fitted effect of over 55% in size
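Cytotoxicity: H1299-neo (no p53), 32C, 24 h treatment. Concentrations up to 46 uM. Readout cellular ATP, luminescence. Normalization to DMSO basal and tamoxifen 100 uM maximal kill.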
OvCa metastasis: blocks SKOV3ip1 adhesion and invasion in omental model; hit rate 0.1% among 46,000; SKOV3ip1-GFP adhesion/invasion on 3D omental model, fluorescence; AID 1963576; Potency, µM (titrated, usually from 45.8 µM), hits mostly inhibitors; also: nearly all actives have a fitted effect of over 65% in size
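qHTS, 4-pt dose (0.36-46 umol/L); SKOV3ip1-GFP, 1,200 cells/well, no FBS; primary omental fibroblast/mesothelial co-culture 48 h pre-grown; 2 h RT + 16 h 37 C; PBS wash, 4% PFA; GFP count 488/509 nm.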
PMP22 txn prim: modulators of PMP22 gene transcription in S16 Schwann cells. S16 Pmp22-F2sN Schwann cells, FLuc/NLuc coincidence luminescence, 24 h. Potency, µM (titrated, usually from 57.5 µM), usual class: inhibitors. hit rate 2% among 43,000; active = clear falling dose curves in both reporters; inconclusive = both reporters move, but less clearly or upward; inactive = either reporter flat; the % is the NLuc reporter signal
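S16 Schwann cells carrying FLuc/NLuc coincidence reporter in the Pmp22 3' UTR treated with compound 24 h at 37C; FLuc then NLuc luminescence read sequentially by dual-luciferase reagents.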
mTORC1 inh: inhibitors of mTORC1 signaling in Tsc2-/- p53-/- MEF cells; Tsc2-/- p53-/- MEF, phospho-rpS6 immunofluorescence/PI, 24 h; Potency, µM (top dose mostly 38.3 µM), hits mostly inhibitors; hit rate 0.78% among 44,000; AID 493208; also: nearly all actives have a fitted effect of over 50% in size
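Plate MEFs (Tsc2-/-, p53-/-, empty vector) in DMEM/10% FBS; after 24 h add compound, incubate 24 h at 37 degree Celsius; fix in PFA/TX-100, block, stain phospho-rpS6 and 10 uM PI; scan at 488 nm; report % positive cells.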
p53null 39C kill: selectivity test: cytotoxicity in p53 null cells, nonpermissive temperature | H1299 p53-null (neo) cells, 39C, ATPlite viability, 24 h | Potency, µM (titrated, usually from 46.1 µM), usual class: cytotoxic | hit rate 0.97% among 55,000 | AID 904; also: nearly all actives have a fitted effect of over 50% in size
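ATP-luminescence viability readout (ATPlite, 20 min RT) after 24 hr compound treatment at 39C of H1299-neo or H1299-p53A138V cells; titration up to 46 uM; normalized to DMSO and 100 uM tamoxifen; Hill-fit AC50.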
S16 F2sN tox: cytotoxicity in S16 Pmp22-F2sN Schwann cells. Potency, µM (series often up to 57.5 µM), usual class: cytotoxic. hit rate 0.48% among 43,000. AID 1508642. S16 Pmp22-F2sN Schwann cells viability, CellTiter-Glo, 24 h; also: nearly all actives have a fitted effect of over 65% in size
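S16 Pmp22-F2sN Schwann cells (500-1,000/well) in phenol-red-free DMEM with 10% FBS received 23 nL compound by pin tool for 24 h at 37 °C. Viability was then read as CellTiter-Glo luminescence after 15 min at room temperature.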
NLuc sat counter: NanoLuc enzyme inhibition artifact for PMP22 screen; hit rate 4% among 690; Secreted NLuc enzyme (filtered S16 cell medium), Nano-Glo luminescence; shares compounds with PMP22 txn prim; Potency, µM (top dose mostly 57.5 µM), hits mostly inhibitors
NLuc Km counter: counter-screen for PMP22 expression modulators: NanoLuc inhibition at Km; shares compounds with PMP22 txn prim; secreted NLuc enzyme, coelenterazine luminescence, Km conditions; Potency, µM (top dose mostly 57.5 µM), most hits filed as inhibitors; hit rate 5% among 690
FLuc counter: counter-screen for PMP22 expression modulators: firefly luciferase inhibition; purified P. pyralis FLuc, luminescence, 10 min; shares compounds with PMP22 txn prim; Potency, µM (titrated, usually from 57.5 µM), actives largely listed as inhibitors; 690 tested, under 10 active
Target sequence (P08659 whole entry, looked up): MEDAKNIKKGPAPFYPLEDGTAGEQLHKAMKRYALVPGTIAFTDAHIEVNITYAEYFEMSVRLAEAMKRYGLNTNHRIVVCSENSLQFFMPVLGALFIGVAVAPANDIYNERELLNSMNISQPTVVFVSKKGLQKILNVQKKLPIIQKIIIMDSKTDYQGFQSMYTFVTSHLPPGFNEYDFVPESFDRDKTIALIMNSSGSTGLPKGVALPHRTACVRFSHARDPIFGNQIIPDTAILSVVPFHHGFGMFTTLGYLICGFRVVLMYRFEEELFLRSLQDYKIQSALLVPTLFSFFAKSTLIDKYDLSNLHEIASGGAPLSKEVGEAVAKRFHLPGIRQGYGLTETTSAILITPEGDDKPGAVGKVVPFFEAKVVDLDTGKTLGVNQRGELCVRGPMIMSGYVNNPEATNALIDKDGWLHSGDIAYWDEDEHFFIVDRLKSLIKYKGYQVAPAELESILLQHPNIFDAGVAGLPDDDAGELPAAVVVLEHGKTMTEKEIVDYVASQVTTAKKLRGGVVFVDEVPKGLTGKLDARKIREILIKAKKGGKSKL
S16 viab conf: S16 Schwann cell cytotoxicity, confirmatory; shares compounds with PMP22 txn prim; S16 Schwann cells viability, CellTiter-Glo ATP luminescence, 24 h; Potency, µM (titrated, usually from 57.5 µM), most hits filed as cytotoxic; hit rate 7% among 690; AID 1508641
PMP22 txn cnf: PMP22 transcription modulation, confirmatory | shares compounds with PMP22 txn prim | S16 Schwann cells Pmp22-F2sN, dual luciferase, 24 h | Potency, µM (doses to about 57.5 µM), hits mostly inhibitors | hit rate 22% among 690; active = clear falling dose curves in both reporters; inconclusive = both reporters move, but less clearly or upward; inactive = either reporter flat; the % is the FLuc reporter signal
Each line names hits and unclear results; the compound was inactive in the other large screens (follow-up assays come after a bar, where shown). Unless noted, calls follow the shape of the dose curve; as a rule, active = well fitted curve in the direction sought with a large enough effect; inconclusive = small, poorly fitted or top-dose-only effect, or another doubt; inactive = no such curve, though single readings can be large; an effect the other way counts as inactive or inconclusive.

CCOC(=O)c1c(C)[nH]c(CCC(=O)NCCCN2CCN(c3cc(Cl)ccc3C)CC2)c1C	OvCa metastasis inconclusive, PMP22 txn prim 15µM, mTORC1 inh inconclusive, S16 F2sN tox inconclusive | NLuc sat counter inactive | NLuc Km counter inactive | FLuc counter inactive | S16 viab conf inconclusive | PMP22 txn cnf inconclusive
COc1ccc(-c2ccc3c(N4CCOCC4)nc(N4C[C@@H](C)O[C@@H](C)C4)nc3n2)cc1CO	none (no result: p53null 32C tox, PMP22 txn prim, mTORC1 inh, p53null 39C kill, S16 F2sN tox)
Cc1cnc(CNC(=O)c2c(=O)c3ccc(N4CCCN(C)CC4)nc3n3c2sc2ccccc23)cn1	none (no result: p53null 32C tox, PMP22 txn prim, mTORC1 inh, p53null 39C kill, S16 F2sN tox)
CC(=O)c1ccc(NC(=O)c2nc(-c3ccccc3)n(-c3ccccc3)n2)cc1	PMP22 txn prim inconclusive, p53null 39C kill inconclusive
CCCc1nnc(NC(=O)c2nc(SCC)ncc2Cl)s1	none
COC(=O)c1cc(C)nc2c1c(=O)nc(SCc1cc(C)ccc1C)n2C1CC1	PMP22 txn prim inconclusive
O=C(CCS(=O)(=O)c1cc(Br)cc2c1N(C(=O)C1CC1)CC2)N1CCN(c2cccc(C(F)(F)F)c2)CC1	PMP22 txn prim 13µM, S16 F2sN tox inconclusive | NLuc sat counter inactive | NLuc Km counter inactive | FLuc counter inactive | S16 viab conf inactive | PMP22 txn cnf inactive
O=C(CCS(=O)(=O)c1cc(Br)cc2c1N(C(=O)C1CC1)CC2)N1CCN(c2ccc(F)cc2)CC1	PMP22 txn prim inconclusive
COc1ccc([C@@H]2CC(=O)c3c(O)cc(O[C@@H]4O[C@H](CO[C@@H]5O[C@@H](C)[C@H](O)[C@@H](O)[C@@H]5O)[C@@H](O)[C@H](O)[C@@H]4O)cc3O2)cc1O	none (no result: p53null 32C tox, PMP22 txn prim, mTORC1 inh, p53null 39C kill, S16 F2sN tox)
COc1ccc(-c2nnc(SCC(=O)NCc3ccccc3)nc2-c2ccc(OC)c(OC)c2)cc1OC	PMP22 txn prim 7.3µM | NLuc sat counter inconclusive | NLuc Km counter inconclusive | FLuc counter inactive | S16 viab conf inactive | PMP22 txn cnf inconclusive
CNc1nccc(-c2cccnc2Oc2cc(C(=O)Nc3cccc(C(F)(F)F)c3)ccc2C)n1	none (no result: p53null 32C tox, PMP22 txn prim, mTORC1 inh, p53null 39C kill, S16 F2sN tox)
CC[C@]1(O)C[C@H]2CN(CCC3=c4ccccc4=N[C]3[C@@](C(=O)OC)(c3cc4c(cc3OC)N(C)[C@H]3[C@@](O)(C(N)=O)[C@H](O)[C@]5(CC)C=CCN6CC[C@]43[C@@H]65)C2)C1	none (no result: p53null 32C tox, PMP22 txn prim, mTORC1 inh, p53null 39C kill, S16 F2sN tox)
COc1cccc(-n2c(SCC(=O)Nc3c(C)cc(C)cc3C)nc3c([nH]c4ccccc43)c2=O)c1	PMP22 txn prim 12µM, mTORC1 inh inconclusive | NLuc sat counter inactive | NLuc Km counter inactive | FLuc counter inactive | S16 viab conf inactive | PMP22 txn cnf inconclusive
O=C(COc1ccc(F)cc1)Nc1ccc2nc(SCC(=O)N3CCc4ccccc43)sc2c1	PMP22 txn prim 3µM | NLuc sat counter inconclusive | NLuc Km counter inactive | FLuc counter inactive | S16 viab conf inactive | PMP22 txn cnf inconclusive
Cc1ccc(Nc2cc(C(=O)NC3CCCC3)c3ccccc3n2)cc1C	PMP22 txn prim 2.8µM | NLuc sat counter inactive | NLuc Km counter inactive | FLuc counter inconclusive | S16 viab conf inactive | PMP22 txn cnf inactive

Screening data (PubChem)
